# Results reported in PubChem BioAssay (NCATS).
# Experiment: High-throughput drug toxicity screening in the BPDCN cell line Gen2.2 (AID 1224824)
# Conditions: Gen2.2 BPDCN cells; at 45.8 µM (top of the series) unless noted
# From the text: Blastic plasmacytoid dendritic cell neoplasm (BPDCN) is a rare, aggressive and largely incurable hematologic malignancy originating from plasmacytoid dendritic cells (pDCs). Although an initial response to chemotherapy is common, BPDCN prognosis is extremely poor and most patients relapse with drug-resistant disease leading to a median overall survival of ~1 year after diagnosis. To explore novel potential therapeutic strategies in BPDCN, we performed a high-throughput drug toxicity screening in BPDCN cell liens, using of a library of 1,912 small molecules, enriched for compounds that are either approved or in early stages of development for cancer therapy.
# A total of 500 exponentially growing Gen2.2 cells were seeded per well in 5 uL of media (RPMI + Glutamine, without phenol red plus10% FBS and 1X Pen/Strep) into 1536-well solid white high base tissue culture treated Greiner One Bio Plates (789173-F), using a multidrop combi dispenser and a small sterile cassette. Compounds and controls totaling 23nL per well (negative control DMSO and positive control 9.2 uM Bortezomib-final) were immediately added to the plates using a 1536 head pin tool from Kalypsys. The plates were then covered with stainless steel gasket lids from Kalypsys and incubated for 48 hours at 37C under 95% relative humidity with 5% CO2. After 48 hours, the plates were removed and allowed to reach room temperature before 3 uL of Cell Titer Glo reagent (Promega) were added using an Aurora Flying Reagent Dispenser Bioraptor. The plates were then spun at 1000 rpms to remove bubbles and incubated for 15 minutes at room temperature before reading on a ViewLux using a luminescent filter with a 10 second exposure. The relative luciferase units were used to calculated percent activity using DMSO as 100% and Bortezomib as 0%.
row,SMILES,"cell viability, % of control (lower = more cytotoxic)"
1,C[C@]12CC[C@H]3[C@@H](CC[C@@]45O[C@H]4C(O)=C(C#N)C[C@]35C)[C@H]1CC[C@H]2O,28.9%
2,CN1C(=O)CCS(=O)(=O)C1c1ccc(Cl)cc1 (stereo not drawn),143%
3,C[C@]12CCC(=O)C=C1CC[C@@H]1[C@H]3CC[C@](C)(O)[C@@]3(C)CC[C@@H]12,95.2% [at 92.2 µM]
4,CC(C)C[C@H](CN)CC(=O)O,401%
5,C[C@](O)(CS(=O)(=O)c1ccc(F)cc1)C(=O)Nc1ccc(C#N)c(C(F)(F)F)c1,14%
6,O=P1(N(CCCl)CCCl)NCCCO1 (stereo not drawn),17%
7,C[C@]12CC[C@@H]3c4ccc(OC(=O)N(CCCl)CCCl)cc4CC[C@H]3[C@@H]1CC[C@@H]2OP(=O)(O)O,99.3%
8,CC(NC(C)(C)C)C(=O)c1cccc(Cl)c1 (stereo not drawn),145%
9,CCC1(c2ccc(N)cc2)CCC(=O)NC1=O (stereo not drawn),153%
10,CC(C)c1cccc(C(C)C)c1O,123%
11,CN1C(=O)COc2c(C(=O)NC3CN4CCC3CC4)cc(Cl)cc21 (stereo not drawn),212%
12,O=C(O)CCCc1ccc(N(CCCl)CCCl)cc1,84.6%
13,COc1cc(OC)c(OC)cc1C=O,98.9%
